The full list was thinned out, with hits kept by preference.
LmPK inhibitor = LmPK (Leishmania mexicana) enzyme inhibition. purified LmPK, Kinase-Glo ATP luminescence, 1 h. Potency, µM (titrated, usually from 57.5 µM), for inactives: at the highest dose activity change, negative = inhibition, actives largely listed as inhibitors. 0.37% of 290,000 active. AID 1721; also: potency is read from the fitted curve at half-maximal effect; % is scaled to controls: 0 for no effect and ±100 for the full control effect
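ATP generated from ADP (0.1 mM) and PEP (0.5 mM) by 0.1 nM LmPK over 1 h at room temperature (pH 7.2 imidazole buffer) was detected by coupled luciferase luminescence. Values were normalized to uninhibited and no-enzyme wells.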
RE007 growth inh = less growth of the S. pombe RE007 Vpr strain | Potency, µM (highest dose often 92.2 µM), without a hit: top-dose activity change, negative = less growth, usual class: inhibitors | 0.21% of 360,000 active | AID 651644 | S. pombe RE007 Vpr strain, BacTiter-Glo ATP luminescence, 24 h; active = well fitted falling curve with a large enough effect; inconclusive = small, poorly fitted or top-dose-only effect; inactive = no such curve, though single readings can be large or run the other way; also: potency is read from the fitted curve at half-maximal effect; % is scaled to controls: 0 for no effect and ±100 for the full control effect; nearly all actives have a fitted effect of over 50% in size
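Fission yeast strain RE007, carrying one chromosomally integrated HIV-1 vpr copy, was seeded at OD 0.01 in PMG+AL medium with 23 nL pinned compound. After 24 h at 30 °C and 99% humidity, viability was read by BacTiter-Glo luminescence.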
Giardia FBPA inh = Giardia lamblia aldolase inhibition; A8B2U2; purified Giardia FBPA; Potency, µM (titrated, usually from 59.6 µM), for inactives: at the top dose activity, negative = inhibition, usual class: inhibitors; 0.71% of 290,000 active; AID 2451; also: potency is read from the fitted curve at half-maximal effect; % is scaled to controls: 0 for no effect and ±100 for the full control effect; nearly all actives have a fitted effect of over 55% in size
Target sequence (A8B2U2 whole entry, looked up): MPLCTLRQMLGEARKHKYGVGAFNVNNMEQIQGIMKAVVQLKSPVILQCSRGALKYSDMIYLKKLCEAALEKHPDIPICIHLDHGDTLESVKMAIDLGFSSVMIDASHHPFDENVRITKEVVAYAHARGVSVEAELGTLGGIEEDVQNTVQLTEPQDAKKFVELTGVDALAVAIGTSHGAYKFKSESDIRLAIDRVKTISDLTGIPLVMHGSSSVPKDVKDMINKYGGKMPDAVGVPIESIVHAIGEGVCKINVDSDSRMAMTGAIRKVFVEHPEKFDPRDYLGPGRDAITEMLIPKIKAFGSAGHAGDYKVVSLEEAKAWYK
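40 nM FBPA preincubated 10 min at RT with compound (up to 57.5 uM final), then substrate plus GAPDH/TPI/NAD/arsenate coupling and diaphorase/resazurin added. Fluorescence read after 20 min at RT, 525/598 nm.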
TbPYK inhibitor = T. brucei pyruvate kinase inhibition; AID 624173; TbPYK enzyme, Kinase-Glo Plus ATP luminescence, 45 min; 0.12% of 410,000 active; Potency, µM (highest dose often 76.8 µM), for inactives: at the highest dose activity, negative = inhibition, usual class: inhibitors; Q57TT1; also: potency is read from the fitted curve at half-maximal effect; % is scaled to controls: 0 for no effect and ±100 for the full control effect; nearly all actives have a fitted effect of over 50% in size
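TbPYK + substrate in 50 mM TEA pH 7.2, 100 mM KCl, 10 mM MgCl2, 0.05% BSA, 0.01% Tween-20; cpd pinned; ADP 130 uM final; 45 min RT; Kinase-Glo Plus 10 min; luminescence endpoint.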
Shiga inhibitor = Shiga toxin inhibition | Vero cells, Shiga toxin protein synthesis inhibition reporter | inhibition, % at 38.7 µM | 9.2% of 290,000 active | AID 2315; in the data active = inhibition mostly above about 28%, no sharp cut-off; inactive = mostly below about 43%; also: 0% is about no effect
CHX counter = counter-screen hit for Shiga toxin inhibitors, cycloheximide; cell reporter, cycloheximide protein synthesis inhibition counterscreen; 12% of 300,000 active; AID 2314; max response, %; in the data active = max response mostly above about 13%, no sharp cut-off; inactive = mostly below about 14%; also: read at 38.3 µM for the half of the compounds with a filed dose; 0% is about no effect
* hit, by the source's call; ? = inconclusive; . = no result given; + = active, no number; [ ] = remark or other dose. Unless noted, calls follow the shape of the dose curve; as a rule, active = well fitted curve in the direction sought with a large enough effect; inconclusive = small, poorly fitted or top-dose-only effect, or another doubt; inactive = no such curve, though single readings can be large; an effect the other way counts as inactive or inconclusive.

SMILES	LmPK inhibitor	RE007 growth inh	Giardia FBPA inh	TbPYK inhibitor	Shiga inhibitor	CHX counter
CC(=O)N1CCc2cc(S(=O)(=O)NC(C(=O)NCc3ccccc3)C(C)C)ccc21 (stereo unspecified)	-1.5%	-3.3%	-0.3%	0.5%	1.0	-3.5
O=C(COc1ccc(CO)cc1)Nc1ccc(F)cc1	0.3%	5.4%	7.5%	-7.1%	26.0	15.9*
Cn1nccc1C(=O)N/N=C/c1ccccc1[N+](=O)[O-]	?	8.4%	-2.4%	-7.3%	79.9*	32.3*
O=C(CCN1C(=O)C2C3C=CC(C3)C2C1=O)NCCc1ccccc1Cl (stereo unspecified)	-2.6%	-8.4%	5.4%	-5.5%	28.0*	14.1*
CCN(C1CCCCC1)S(=O)(=O)CCNC(=O)c1ccccc1	.	8.0%	.	7.7%	.	.
O=C1NCCN/C1=C\C(=O)c1ccccc1	-4.3%	-7.8%	2.7%	-5.5%	26.3	32.5*
Cc1ccc(NC(=O)CN(C)C(=O)Nc2ccc(C)cc2)cc1	-0.8%	-14.7%	13.3%	0.9%	68.5*	21.9*
C=CCSc1nnc2c(n1)OC=Nc1ccccc1-2	25.1µM*	?	-16.4%	-3.3%	21.8	12.5
CCCCOC(=O)Nc1nc2ccc(OC)cc2s1	-4.8%	-28.4%	12.5%	0.7%	52.9*	38.0*
CCOC(=O)Nc1sc2c(c1C(N)=O)CCC(C)C2 (stereo unspecified)	-0.9%	-4.9%	1.7%	-1.9%	-2.3	1.0
Clc1cccc(Cl)c1CNc1ccc(N2CCCC2)cc1	-8.0%	1.8%	?	?	85.4	20.5*
Clc1ccccc1-c1nc(-c2ccncc2)no1	?	?	10.0%	1.2%	97.4*	26.3*
COc1ccc2oc(=O)c(C(=O)Nc3ccccc3C)cc2c1	31.1%	-9.4%	4.3%	?	.	34.1*
CN1CCc2c(sc3c2C(=O)NC(c2ccco2)N3)C1 (stereo unspecified)	1.7%	-11.4%	?	-8.5%	-1.4	3.9
O=C(CCCC(=O)N1CCN(c2ccccc2F)CC1)c1ccccc1	-3.3%	17.1%	-9.5%	-0.1%	59.0*	35.9*
Cn1ccsc1=NC(=O)c1cccc(C#N)c1	-0.1%	-9.2%	13.6%	-8.5%	60.8	14.8*
CC(C)CC1NC(=S)N(Cc2ccccc2)C1=O (stereo unspecified)	-0.8%	-0.5%	9.9%	-2.6%	21.4	-2.8
CC(=O)Nc1ccc(S(=O)(=O)NC2=C(N3CCN(C)CC3)C(=O)c3ccccc3C2=O)cc1	-5.8%	-4.6%	0.708µM*	-9.9%	4.1	-1.9
CCCN(CCc1cccs1)[C@H]1CCc2c(O)cccc2C1	.	.	.	-4.6%	.	.
CCc1ccccc1NC(=O)C(=O)NCC(c1cccnc1)N1CCN(c2ccccc2F)CC1 (stereo unspecified)	.	.	.	-2.6%	.	.
Cc1cc(C)c(C(=O)CSc2nnc(N)s2)c(C)c1	-5.7%	11.0%	1.2%	-3.7%	28.2	2.8
CCn1c(-c2ccccc2)csc1=Nc1ccc(O)cc1	2.1%	9.4%	-9.3%	-26.0%	81.5*	47.9*
COC(=O)[C@@]12C[C@@H](CC(=O)NCC3CCCCC3)C(=O)N(Cc3cccc4ccccc34)C1=CCC(C)(C)C2	.	4.6%	.	.	.	.
CCOC(=O)CSc1nc(-c2ccccc2)nc2ccc(C)cc12	2.1%	-8.7%	6.3%	4.2%	-3.7	-1.6
CN(C)CCCNc1nc(-c2ccc(Cl)cc2)nc2ccccc12	0.3%	6.2%	7.0%	1.1%	-2.3	0.9
SMILES	LmPK inhibitor	RE007 growth inh	Giardia FBPA inh	TbPYK inhibitor	Shiga inhibitor	CHX counter
O=C(Nc1nccs1)c1ccc(-c2cccc([N+](=O)[O-])c2)o1	-13.5%	-20.9%	3.3%	-3.4%	28.1	23.5*
O=C(O)c1cc(N/N=C/c2cccnc2)ccc1Cl	0.5%	13.3%	-8.3%	-2.0%	133.2*	62.9*
CCOc1ccc(C(=O)CCC(=O)O)cc1	0.1%	0.7%	-1.9%	-6.3%	-14.3	2.3
Cc1ccc(NC(=O)COc2cccc3c2OC(C)(C)C3)c(O)c1	.	-8.2%	.	-4.9%	.	.
COc1ccc(C(=O)NCCn2cc(SCc3cc(C)ccc3C)c3ccccc32)cc1	.	.	.	-4.4%	.	.
S=C(NN=C1C2CC3CC(C2)CC1C3)Nc1ccccc1	0.9%	-8.0%	?	-12.9%	146.0*	52.8*
O=C(OCc1ccccc1)c1ccc(-c2nnn(Cc3ccccc3F)n2)cc1	.	.	.	-1.0%	.	.
CC1CCN(C(=O)CCNS(=O)(=O)c2ccc(Br)cc2)CC1	.	-12.2%	.	-3.8%	.	.
O=S(=O)(c1ccc(-c2nc3ccccc3s2)cc1)N1CCCC1	-1.4%	-11.3%	0.6%	-1.5%	21.0	24.0*
O=Cc1cn(-c2ccccc2)nc1-c1ccccc1	-10.7%	0.0%	5.4%	-13.6%	45.3*	43.6*
O=C(CSc1nccn1Cc1ccco1)Nc1ccccc1C(F)(F)F	-8.1%	0.8%	-5.8%	7.8%	20.9	28.5*
CC(=O)Nc1ccc(NC(=O)c2ccc(-c3ccnn3C)c3ccoc23)cc1	.	1.7%	.	2.9%	.	.
N#CCn1cnc2sc(-c3ccccc3)cc2c1=O	0.5%	20.0%	3.7%	0.6%	58.2	26.8*
O=C(C=Cc1cccnc1)c1ccccc1	.	44.7µM*	.	-1.9%	.	.
Cc1ccc(-n2c(C3CC3c3ccc(Cl)cc3)n[nH]c2=S)cc1 (stereo unspecified)	7.94µM*	-2.7%	9.2%	?	-15.8	-6.1
Clc1ccc2c(c1)Nc1ccccc1CC2	.	-21.1%	.	-1.3%	.	.
CCC(C)NC(=O)c1ccccc1-c1nc2ccccc2[nH]1 (stereo unspecified)	0.3%	-3.5%	0.5%	-1.9%	-14.4	-1.6
CCOC(=O)CNC(=O)CSc1nnc(NC(=O)c2ccccc2Cl)s1	-20.4%	-15.9%	0.4%	-3.0%	58.7*	28.6*
CCOC(=O)CSc1nc2cc(OC)ccc2cc1C#N	5.8%	-10.0%	-3.9%	-13.0%	116.2*	22.1*
Cc1nnc(NC(=O)c2cc3ccccc3o2)s1	-3.0%	-20.6%	.	-3.6%	67.3*	25.0*
Cc1ccc2ncc3c(-c4ccc(F)cc4)nn(CC(=O)Nc4ccccc4C)c3c2c1	.	.	.	-2.2%	.	.
OCCCN1CCN(CCCOc2ccccc2-c2ccccc2)CC1	-1.2%	-1.3%	-23.8%	5.1%	-10.3	-5.1
CC(=O)Nc1cccc(NC(=O)CCNC(=O)c2ccccc2)c1	0.6%	-6.3%	11.3%	0.4%	21.8	-4.4
COc1ccc(N=Cc2sc3ccccc3c2Cl)cc1	-5.7%	-0.2%	-0.7%	0.7%	13.0	25.0*
CC1=C(C(=O)N(C(C)C)C(C)C)CC(CC(=O)NCc2cccc3ccccc23)C(=O)N1CCC1=CCCCC1 (stereo unspecified)	.	12.7%	.	0.7%	.	.

Source: PubChem (National Center for Advancing Translational Sciences (NCATS))
